Results as given in PubChem BioAssay AID1224921 (Broad Institute, 2016).
The campaign covered roughly 1,400 compounds. About 350 (25%) were called active. Another 2% or so got no clear call; they are omitted. The rule behind the calls is not given here. A selection follows. Measured potencies and affinities stand elsewhere.

Test: C. difficile growth inhibition, confirmation, 4-point retest (AID 1224921);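 note: plate controls were DMSO wells for no effect and levofloxacin 16 µg/mL wells for full effect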
Details: Clostridioides difficile clinical isolate growth, OD600, 24 h, stronger effect = lower value; at 30 µM unless noted

Max activity, inactive:
COc1ccccc1C#Cc1ccc([C@H]2[C@@H](CO)N(C(=O)C3CC3)[C@H]2C#N)cc1 12.6%
N#C[C@@H]1[C@@H](c2ccc(C#Cc3cccc(F)c3)cc2)[C@H](CO)N1C(=O)C1CCC1 24.5% [at 0.5 µM]
COc1ccccc1C#Cc1ccc([C@H]2[C@@H](C#N)N(C(=O)C3CCC3)[C@H]2CO)cc1 29.5% [at 8 µM]
N#C[C@H]1[C@@H](c2ccc(C#Cc3ccccc3F)cc2)[C@@H](CO)N1C(=O)C1CCC1 -4.04%
COc1ccccc1C#Cc1ccc([C@@H]2[C@@H](C#N)N(C(=O)C3CCCCC3)[C@H]2CO)cc1 30.9%
COc1ccccc1C#Cc1ccc([C@@H]2[C@@H](CO)N(C(=O)C3CCCCC3)[C@H]2C#N)cc1 12.6% [at 1.95 µM]
COc1cccc(C#Cc2ccc([C@H]3[C@@H](CO)N(C(=O)C4CCC4)[C@H]3C#N)cc2)c1 29% [at 8 µM]
COc1cccc(C#Cc2ccc([C@@H]3[C@@H](C#N)N(C(=O)C4CCCCC4)[C@H]3CO)cc2)c1 32.5%
C[C@H](C(=O)N(C)C[C@@H]1OCc2ccccc2-c2ccccc2C(=O)N([C@H](C)CO)C[C@H]1C)c1ccccc1 -11.2% [at 1.95 µM]
CCCC(=O)Nc1ccc2c(c1)C(=O)N(C)C[C@@H](OC)[C@H](C)CN(Cc1ccccc1)[C@@H](C)CO2 26.7%
O=C(C[C@H]1CC[C@H](NC(=O)C2CCOCC2)[C@@H](CO)O1)Nc1nccs1 -4.31% [at 1.95 µM]
C[C@H]1CN([C@@H](C)CO)S(=O)(=O)c2ccc(C#Cc3ccc(F)cc3)cc2O[C@@H]1CN(C)S(C)(=O)=O -17.5% [at 1.95 µM]
CCCC#Cc1ccc2c(c1)O[C@H](CN(C)Cc1ccncc1)[C@H](C)CN([C@@H](C)CO)S2(=O)=O -13.4% [at 8 µM]
CCCC(=O)Nc1ccc2c(c1)OC[C@@H](C)N(C(=O)c1ccccc1F)C[C@@H](C)[C@H](OC)CN(C)C2=O -11% [at 1.95 µM]
CO[C@@H]1CN(C)C(=O)c2cc(NC(=O)c3cccc(F)c3)ccc2OC[C@@H](C)N(C(C)=O)C[C@@H]1C 7.72%
C[C@@H]1CN([C@H](C)CO)C(=O)c2ccccc2-c2ccccc2CO[C@H]1CN(C)S(=O)(=O)c1ccc(Cl)cc1 34.1%
CCCN1C[C@H](C)[C@H](OC)CN(C)C(=O)c2cc(NC(=O)Nc3cccc(OC)c3)ccc2OC[C@@H]1C 17.5% [at 35 µM]
C[C@H](CO)N1C[C@H](C)[C@H](CN(C)Cc2ccccc2)Oc2c(NS(C)(=O)=O)cccc2C1=O 24.8%
C[C@@H]1CN([C@@H](C)CO)C(=O)c2cccc(NS(C)(=O)=O)c2O[C@@H]1CN(C)Cc1ccccc1 -11.2% [at 8 µM]
C[C@H]1CN([C@@H](C)CO)C(=O)c2cccc(NS(=O)(=O)c3ccccc3)c2O[C@H]1CN(C)Cc1ccc(Cl)c(Cl)c1 33.4%
C[C@@H]1CN([C@@H](C)CO)C(=O)c2cc(NC(=O)Nc3ccc(C(F)(F)F)cc3)ccc2O[C@@H]1CN(C)Cc1ccc(Oc2ccccc2)cc1 30.2%
C[C@@H]1CN([C@@H](C)CO)C(=O)c2cccc(NS(C)(=O)=O)c2O[C@H]1CN(C)Cc1ccccc1 16.6%
O=C(C[C@H]1C=C[C@H](NC(=O)c2ccncc2)[C@@H](CO)O1)Nc1ccc(-c2ccccc2)cc1 -5.7% [at 0.5 µM]
COc1ccc(COC[C@@]23Oc4ccccc4[C@@H](NC(=S)N2C)[C@H]3CO[Si](C)(C)C(C)(C)C)cc1 23.7%
O=C(C[C@H]1C[C@H]2c3cc(NC(=O)Nc4ccccc4)ccc3O[C@H]2[C@@H](CO)O1)NC1CCCC1 -20.3% [at 1.95 µM]
C[C@H]1CN([C@@H](C)CO)S(=O)(=O)c2ccc(C3=CCCCC3)cc2O[C@@H]1CN(C)Cc1cccnc1 31.2%
COc1cccc(NC(=O)N(C)C[C@H]2Oc3cc(C#CC4(O)CCCC4)ccc3S(=O)(=O)N([C@@H](C)CO)C[C@H]2C)c1 -5.35% [at 0.5 µM]
CO[C@H]1CN(C)C(=O)c2ccc(NC(=O)c3ccccc3F)cc2OC[C@@H](C)N(CC2CC2)C[C@@H]1C -8.61% [at 0.5 µM]
C[C@@H]1CN([C@@H](C)CO)C(=O)c2cc(NC(=O)Nc3cccc4ccccc34)ccc2O[C@@H](C)CCCCO[C@H]1CN(C)Cc1ccccc1 42%
COc1ccc(CN(C)C[C@@H]2OCCCC[C@H](C)Oc3ccc(NC(=O)Nc4cccc5ccccc45)cc3C(=O)N([C@@H](C)CO)C[C@H]2C)cc1 25.5%
COc1ccc(CN(C)C[C@@H]2OCCCC[C@@H](C)Oc3ccc(NC(=O)Nc4cccc5ccccc45)cc3C(=O)N([C@H](C)CO)C[C@H]2C)cc1 17.7% [at 1.95 µM]
COc1ccc(CN(C)C[C@@H]2OCCCC[C@@H](C)Oc3ccc(NC(=O)Nc4cccc5ccccc45)cc3C(=O)N([C@@H](C)CO)C[C@H]2C)cc1 29.5% [at 8 µM]
CC(C)(C)[S@@](=O)N1Cc2cc(C(=O)NCc3ccc4c(c3)OCO4)nc(-c3cccc(-c4cccnc4)c3)c2[C@H]1CCO 31.3% [at 35 µM]
O=C(C[C@@H]1C=C[C@H](NC(=O)c2cccnc2)[C@H](CO)O1)NCc1ccc(Cl)c(Cl)c1 -13.7% [at 1.95 µM]
Cc1ccc(-c2ccc3c(c2)O[C@@H](CN(C)Cc2cccnc2)[C@H](C)CN([C@@H](C)CO)S3(=O)=O)cc1 41.8%
C[C@H](NC(=O)C[C@@H]1CC[C@@H]2[C@H](COC[C@H](O)CN2C(=O)Nc2cc(Cl)cc(Cl)c2)O1)c1ccccc1 24.8% [at 8 µM]
C[C@H](NC(=O)C[C@@H]1CC[C@@H]2[C@H](COC[C@@H](O)CN2C(=O)Nc2cc(Cl)cc(Cl)c2)O1)c1ccccc1 14% [at 1.95 µM]
C[C@@H]1CN([C@@H](C)CO)S(=O)(=O)c2ccc(C#CCN(C)C)cc2O[C@H]1CN(C)C(=O)c1ccccc1F 7.9%
N#C[C@@H]1[C@@H](c2ccc(/C=C/c3ccccc3)cc2)[C@@H](CO)N1C(=O)C1CCC1 38.2% [at 35 µM]
COc1ccc(C(=O)Nc2ccc3c(c2)OC[C@H](C)N(C(C)=O)C[C@@H](C)[C@H](OC)CN(C)C3=O)cc1 -10.5%
C[C@H](CO)N1C[C@H](C)[C@@H](CN(C)S(C)(=O)=O)OCCCC[C@H](C)Oc2ccc(NC(=O)Nc3cccc4ccccc34)cc2C1=O 7.82%
COc1ccc(-c2ccc([C@H]3[C@@H](C#N)N(C(=O)C4CCCC4)[C@@H]3CO)cc2)cc1 25.1% [at 35 µM]
CCCC(=O)Nc1ccc2c(c1)C(=O)N(C)C[C@@H](OC)[C@H](C)CN(CC1CCOCC1)[C@@H](C)CO2 -8.25%
C[C@@H]1CN([C@H](C)CO)S(=O)(=O)c2ccc(C#CC3CC3)cc2O[C@H]1CN(C)Cc1ccncc1 29.7% [at 8 µM]
O=C(C[C@@H]1CC[C@H](NC(=O)CCN2CCCCC2)[C@@H](CO)O1)Nc1nccs1 -9.66% [at 1.95 µM]
C[C@@H]1CCCCO[C@H](CN(C)Cc2ccc(C(F)(F)F)cc2)[C@H](C)CN([C@@H](C)CO)C(=O)c2cc(NS(C)(=O)=O)ccc2O1 30.2%
O=C(C[C@H]1C=C[C@H](NC(=O)c2ccccn2)[C@@H](CO)O1)NCc1cc(F)cc(F)c1 -9.02% [at 8 µM]
O=C(C[C@H]1C[C@H]2c3cc(NC(=O)Nc4ccc(C(F)(F)F)cc4)ccc3O[C@H]2[C@@H](CO)O1)NCc1ccc2c(c1)OCO2 -6.78% [at 1.95 µM]
CO[C@@H]1CN(C)C(=O)c2cc(NS(=O)(=O)c3cn(C)cn3)ccc2OC[C@@H](C)N(Cc2cccc(C(F)(F)F)c2)C[C@H]1C 28.5%
Cc1noc(C)c1NC(=O)N[C@@H]1CC[C@H](CC(=O)Nc2ccc(-c3ccccc3)cc2)O[C@H]1CO 26.4%
O=C(Nc1ccc(F)cc1)Nc1ccc2c(c1)[C@H]1C[C@@H](CC(=O)N3CCCCC3)O[C@H](CO)[C@H]1O2 -19.5% [at 2.1 µM]
CCCN1C[C@@H](C)[C@@H](OC)CN(C)C(=O)c2cc(NC(=O)c3cccc(OC)c3)ccc2OC[C@H]1C -8.56% [at 0.5 µM]
CC(C)CC#Cc1ccc2c(c1)O[C@H](CN(C)CC1CC1)[C@H](C)CN([C@H](C)CO)S2(=O)=O 6.75%
COCC(=O)Nc1ccc2c(c1)OC[C@H](C)N(Cc1cncnc1)C[C@@H](C)[C@H](OC)CN(C)C2=O -11.5%
COc1ccc(CNC(=O)N(C)C[C@H]2OCc3ccccc3-c3c(n(C)c4ccccc34)C(=O)N([C@@H](C)CO)C[C@@H]2C)cc1 30.4%
C[C@H](CO)N1C[C@H](C)[C@H](CN(C)C(=O)Nc2ccc(C(F)(F)F)cc2)Oc2ncc(C3=CCCC3)cc2C1=O 32.4%
C[C@@H]1CN([C@@H](C)CO)C(=O)c2cc(NC(=O)Cc3ccccc3)ccc2O[C@@H]1CN(C)C(=O)Nc1ccccc1 -11.4% [at 0.5 µM]
C[C@@H]1CN([C@H](C)CO)C(=O)c2cc(NC(=O)Cc3ccccc3)ccc2O[C@@H]1CN(C)C(=O)Nc1ccccc1 -4.25%
C[C@H]1CN([C@@H](C)CO)C(=O)c2cc(NC(=O)Cc3ccccc3)ccc2O[C@H]1CN(C)C(=O)Nc1ccccc1 -15.5%
C[C@H](CO)N1C[C@H](C)[C@H](CN(C)C(=O)Nc2ccccc2)Oc2ccc(NC(=O)Cc3ccccc3)cc2C1=O -7.38%
C[C@H]1CN([C@@H](C)CO)C(=O)CCCn2nncc2CO[C@H]1CN(C)S(=O)(=O)c1ccc(Oc2ccccc2)cc1 10.4%
